Laboratory results: ChEMBL document CHEMBL3988442, “University of Dundee, Small-Polar-MMV Screening Library” (2021)
The campaign covered roughly 48,000 compounds. About 13,000 (27%) showed an effect of 50% or more. Some of the results follow.

Each compound was assayed on Wolbachia pipientis (assay: Anti-Wolbachia Cell-Based Screen). Settings: 5 µM.
Format: functional
Design: scale not given: in the data most compounds retested in dose-response had high values

SMILES | Percent Effect [%]
CCc1nccn1C1CCCN(C(=O)c2ccc3[nH]nnc3c2)C1 (stereo unspecified) | -5.197
Cc1cc(CN2C[C@H](N3CCOCC3)[C@@H]3OCCC[C@@H]32)oc1C.O=C(O)C(F)(F)F.O=C(O)C(F)(F)F | -6.636
O=C(c1ccncc1)N1CC[C@@H](O)[C@@H](O)[C@H](N2CCC(F)(F)CC2)C1 | 113.1
Cc1nc(N2CCCC2)nc2c1CN(C(=O)c1ccco1)CC2 | 4.912
Cn1[nH]c(C2CC2)c(-c2ccc3c(c2)OCO3)c1=N | -0.9629
NC(=O)c1cc(C2CCCN(C(=O)CCc3ccccn3)C2)n[nH]1 (stereo unspecified) | 94.78
NC(=O)C(NCc1cccs1)c1ccccc1 (stereo unspecified) | 8.593
CN1Cc2[nH]nc(COCC3CC3)c2C1.O=C(O)C(F)(F)F.O=C(O)C(F)(F)F | -7.545
Cc1cccc(C(=O)N2C[C@@H]3[C@H](CC(=O)N4CCCC4)[C@@H]3C2)n1 | -9.844
O=C(Nc1ccc(Cl)cn1)c1cncc(C2CCNCC2)n1 | 119.3
O=C1NCCCN1Cc1nc(-c2ccc(N3CCCCC3)cc2)no1 | -15.88
Cc1cc(C(=O)NCC2(C(N)=O)CCOCC2)nn1C(C)(C)C | 9.321
OCC(CO)Nc1ccc2c(Cl)ccc(Cl)c2n1 | 1.659
CCOCC(O)CN1CCN(C(=O)c2cc(C)ccc2F)CC1 (stereo unspecified) | 114.4
O=C(NCc1cnn2ccccc12)NC1CCCC1 | -4.156
CN1C[C@@H]2CC[C@H](C1)N(Cc1ccccc1OCCN1CCOCC1)C2 | -8.693
O=C(NCCNc1ccc(C(F)(F)F)cn1)c1ccc(Br)cc1F | 1.294
Cc1ccc(NC(=O)[C@H]2C[C@H](C(=O)O)CN(CC3CC3)C2)cn1 | 109.3
CC(C)c1noc(C(C)N2CCN(CCCN3CCCC3=O)CC2)n1 (stereo unspecified) | 113.6
c1ccc(-c2ncc3c(n2)C2(CCN(c4ncccn4)C2)COC3)cc1 (stereo unspecified) | -0.2326
COC(=O)N1CC(C)=C(C)CN1C(=O)Nc1ccc(Cl)c(Cl)c1 | 93.89

SMILES | Percent Effect [%]
Cc1cccc2c1nc(COCC(=O)O)n2-c1cnc(N)cn1 | 0.6066
COCc1cc(O)nc(C2CCCN(Cc3cc(OC)ccc3F)C2)n1 (stereo unspecified) | -12.81
CC(=O)N(C)C(c1cccnc1)c1ccc(F)c(F)c1 (stereo unspecified) | 0.3352
Cn1cc(C2COC3(CCN(C(=O)Cc4ccccc4)CC3)C2)cn1 (stereo unspecified) | 95.06
O=C(CCc1nc(Cl)n[nH]1)N1C[C@H](CO)C[C@H](CN2CCCC2)C1 | -2.773
O=S(=O)(NCCc1ccccc1C(F)(F)F)N1CCOCC1 | 96.69
O=C(O)[C@@H]1CN(C2CCCC2)C[C@H]1C1CC1 | -8.244
COCCN(C)C[C@@H]1CN(C(=O)c2ccc(OC)c(F)c2)C[C@@H]1CO | 94.27
Cc1n[nH]c(C)c1-c1c(C#N)c(N)nc2c1CCc1[nH]ccc1-2 | 9.181
CC(C)N1CCC(N2CCC(C(=O)N(C)C)CC2)CC1.O=C(O)C(F)(F)F.O=C(O)C(F)(F)F | 105.3
CCN(CC)c1ncnc2c1CCN(CC1CCOCC1)CC2.O=C(O)C(F)(F)F | -1.394
CC(C)COCC(C)NC(=O)NCc1cccc(-n2cncn2)c1 (stereo unspecified) | 11.71
COCCNC(=O)C[C@@H]1COC[C@H]2CN(C(=O)C3CCOCC3)C[C@@H]12 | 115.8
CC(=O)N[C@@H](CC(C)C)C(=O)N1CCC(n2cc(C(C)(C)N)nn2)CC1 | 10.18
CS(=O)(=O)N1CC[C@]2(C[C@@H](Oc3ccccn3)CO2)C1.O=C(O)C(F)(F)F | -15.23
Cc1nc(CN2CCCC(c3cnccn3)C2)cs1 (stereo unspecified) | 124.4
CCc1nnc2n1CCN(C(=O)c1cnc3ccccc3n1)C2 | -19.02
CCn1ccnc1CN(C)c1nc(-c2ccc(Cl)cc2)nc2c1CNC2 | -33.82
CCO[C@H]1CCN(S(=O)(=O)c2cn(C)cn2)[C@H]1Cc1ccccc1.O=C(O)C(F)(F)F | -2.456
CC(=O)N1N=C(c2cccs2)OC1C(=O)Nc1ccc(C(C)C)cc1 (stereo unspecified) | 90.69
COC(=O)C(C)(C)NC(=O)C1CC(=O)N(C2CCCC2)C1 (stereo unspecified) | 4.73

SMILES | Percent Effect [%]
Cc1nc(Cn2nc(C3CCNCC3)n(Cc3ccccc3)c2=O)no1 | -19.55
CC(C)n1cc(C(=O)NCC(CO)Cc2cccs2)cn1 (stereo unspecified) | 100.7
Cc1noc(C)c1CN(C)C(=O)NCCOc1ccc(F)cc1F | -11.52
CCN1CC[C@@]2(C(=O)N3CCCC3)CCN(S(C)(=O)=O)CC[C@@H]12.O=C(O)C(F)(F)F | -22.27
O=C(N[C@@H]1C[C@H]2CC[C@@H]1C2)C1(Oc2ccc(Cl)cc2)CCNCC1 | 5.083
COC[C@]1(O)CCN(Cc2c[nH]c(CC3CCCC3)n2)CC1(C)C | 12.99
CCn1c(=O)nc2n1C(=O)N(c1cccc(Cl)c1)C2 | 5.675
Cl.Cn1nc(C2CCCN(Cc3cccs3)C2)c2nccnc21 (stereo unspecified) | 122.9
CC[C@H]1CN(S(C)(=O)=O)CC[C@H]1CC(=O)NCCOC | 0.9239
Cc1nc(C(NC(=O)CC(F)(F)F)c2ccc(Cl)cc2)no1 (stereo unspecified) | 0.7806
CN(Cc1nc(C(C)(C)C)no1)C1CCS(=O)(=O)C1 (stereo unspecified) | -19.08
CC(C)Cc1noc(CN2CCN(C(=O)c3cccs3)CC2)n1 | -25.07
Cc1cccc(C(=O)N2CCN(c3ccccc3F)CC2)n1 | -20.73
Cn1ccc(C(=O)NC2CCC23CCN(C(=O)c2cnccn2)CC3)c1 (stereo unspecified) | 13.19
CC(C)(CNC(=O)Nc1cccc(-c2nccs2)c1)C(N)=O | 2.635
CCn1c(CC2CCN(C(=O)c3cc(C(C)C)nn3C)CC2)n[nH]c1=O | 0.9199
CCc1noc(CS(=O)(=O)c2cccc(OC)c2)n1 | -12.89
O=C(c1ccc(O)cn1)N1CCOC(Cc2cccc(C(F)(F)F)c2)C1 (stereo unspecified) | 9.036
CCC(C)N(Cc1cccnc1)Cc1cc2c(cc1OC)OCO2 (stereo unspecified) | 6.738
